Reference: PubChem BioAssay AID488969 (Vanderbilt High Throughput Screening Facility, 2010)
The full ranking holds about 110,000 compounds; the median of “z-score” is about -0.1, and the highest 2% start at about 2. Many of the other results were omitted from the sample, so the highest values are more common in it than they were. Calls of active or inactive are those of the source.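 How the source made its calls: active means z-score in the third read window above 3 or below -3; inactive means the rest.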

What follows are compounds tested against Metabotropic glutamate receptor 8 (Rattus norvegicus) (UniProt P70579) (assay: mGluR8 Gi/Go-coupled signaling modulation – cell-based, rat, thallium flux, HTS, primary screen (AID 488969)). Conditions: HEK293 rat mGluR8, GIRK (G protein-gated inwardly rectifying potassium channel) thallium flux, FluoZin2; at 10 µM; stronger effect = higher value; submaximal glutamate (EC20) added with thallium.
Metabotropic glutamate receptor 8 (Rattus norvegicus), sequence (P70579 whole entry, looked up): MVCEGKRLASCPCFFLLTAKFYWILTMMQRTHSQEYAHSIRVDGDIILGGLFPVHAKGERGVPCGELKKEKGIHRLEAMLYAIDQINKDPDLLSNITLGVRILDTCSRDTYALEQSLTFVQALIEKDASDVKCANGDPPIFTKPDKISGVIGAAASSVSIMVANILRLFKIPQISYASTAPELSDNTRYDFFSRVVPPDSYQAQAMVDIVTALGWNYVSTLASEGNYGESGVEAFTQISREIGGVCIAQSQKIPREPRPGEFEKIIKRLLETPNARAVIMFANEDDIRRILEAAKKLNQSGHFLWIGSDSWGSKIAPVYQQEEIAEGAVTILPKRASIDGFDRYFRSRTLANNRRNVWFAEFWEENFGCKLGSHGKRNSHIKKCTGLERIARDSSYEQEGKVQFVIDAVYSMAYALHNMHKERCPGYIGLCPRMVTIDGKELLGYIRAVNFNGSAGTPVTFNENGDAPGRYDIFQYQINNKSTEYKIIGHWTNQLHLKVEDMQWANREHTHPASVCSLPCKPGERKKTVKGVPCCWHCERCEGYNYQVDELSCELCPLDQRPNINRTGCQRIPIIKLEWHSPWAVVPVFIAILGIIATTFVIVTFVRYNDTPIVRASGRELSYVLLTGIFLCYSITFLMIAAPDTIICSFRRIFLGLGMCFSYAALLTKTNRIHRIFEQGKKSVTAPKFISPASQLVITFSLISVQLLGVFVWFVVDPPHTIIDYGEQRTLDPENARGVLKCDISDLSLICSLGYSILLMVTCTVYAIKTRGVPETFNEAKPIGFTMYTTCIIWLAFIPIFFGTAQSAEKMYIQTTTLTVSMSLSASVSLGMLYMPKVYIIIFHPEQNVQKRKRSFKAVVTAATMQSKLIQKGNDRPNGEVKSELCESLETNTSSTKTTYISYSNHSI

Row | Compound | z-score
1 | O=C(c1ccccc1)c1ccc(OCC(O)CN2CCN(S(=O)(=O)N3CCCCC3)CC2)cc1 (centres undefined) | 0.198
2 | COc1ccc(Cl)cc1N(C)C(=O)CCc1nc(-c2ccc(C)cc2)no1 | 0.139
3 | CCc1ccc(-c2nc(CN3CCCC(C(=O)NCCc4ccc(OC)c(OC)c4)C3)c(C)o2)cc1 (centres undefined) | 2.2
4 | CC(=O)Nc1cccc2c1C(=O)NC2=O | 0.274
5 | Fc1ccc(CNC(=S)Nc2ccc(Cl)cc2)cc1 | 0.385
6 | O=C(Nc1ccc(F)cc1)NC1CCCCC1 | 0.532
7 | O=C(N/N=C/c1ccccn1)c1ccc(Br)cc1 | 1.82
8 | CC(C)(C)S(=O)(=O)c1nc2ccccc2s1 | 0.279
9 | O=C(CCC(=O)c1ccc(Oc2ccccc2)cc1)Nc1ccc(Cl)cc1Cl | 0.0353
10 | CCc1nc(SCC(=O)N2c3ccccc3CC2C)c2c(C)c(C)sc2n1 (centres undefined) | 0.0133
11 | CC1CN=C2C(C(=O)Nc3ccccc3)=C(O)CC(c3ccccc3)N21 (centres undefined) | 2.31
12 | C/C(=N\NS(=O)(=O)c1ccc(C)cc1)c1ccc(Br)s1 | -0.207
13 | CCOC(=O)C1=C(C)N=c2s/c(=C/c3ccccc3)c(=O)n2C1c1ccc(OC)c(OC)c1 (centres undefined) | -0.183
14 | CCCOc1ccc(C(=O)Nc2cc(-c3nn4c(C)nnc4s3)ccc2C)cc1 | -0.185
15 | Cc1ccc(Cl)cc1N1CCN(C(=O)CSc2nnc3n2C(C)(C)Cc2ccccc2-3)CC1 | 1.18
16 | CCCCCCc1cc2cc(C(=O)NC)c(=N)oc2cc1O | 11.6 (active)
17 | O=C1OC2(CCCCC2)OC(=O)C1=CNc1nc2ccccc2s1 | 8.02 (active)
18 | CCC(CC)C(=O)N1CCN(Cc2ccc3c(c2)OCO3)CC1 | -0.17
19 | Cc1cc(/C=C(/C#N)c2nc3ccccc3[nH]2)c(C)n1-c1cccc([N+](=O)[O-])c1 | -0.533
20 | Cc1ccc(S(=O)(=O)N2CCN(C(=O)N(c3ccccc3)c3ccccc3)CC2)cc1 | -0.559
21 | Cc1ccc(S(=O)(=O)NC2CCCC2)cc1C | -0.157
22 | O=C(O)CC1C(=O)NCCN1Cc1ccc(F)c(F)c1 (centres undefined) | -0.183
23 | O=C(NCC1(c2ccccc2)CCCC1)c1ccc(Br)o1 | -0.309

Row | Compound | z-score
24 | CC(C)Cn1c(=O)c(C(=O)N/N=C/c2cccc(F)c2)c(O)c2ccccc21 | 0.163
25 | Cc1cc(C(=O)COC(=O)Cc2n[nH]c(=O)c3ccccc23)c(C)n1-c1cccc(C(F)(F)F)c1 | -1.01
26 | COc1cc(OC)cc(C(=O)Nc2ccc(-c3nc4ccccc4o3)cc2)c1 | -0.273
27 | O=C(NNC(=O)C1CCCO1)c1ccc(F)cc1 (centres undefined) | -0.154
28 | O=C(CSc1ccc2nnc(-c3cccc(F)c3)n2n1)N1CCCc2ccccc21 | -0.911
29 | O=C(CSc1nnc(Cc2ccccc2)n1-c1ccc(F)cc1)N1CCOCC1 | 0.477
30 | Cc1nc(Nc2ccccc2)[nH]c(=O)c1CCC(C)C | 2.73
31 | Fc1ccccc1-c1nnc2c3ccccc3nc(N3CCOCC3)n12 | -0.0489
32 | O=C(COc1ccc(Cl)cc1Cl)NC(=S)N1CCCc2ccccc21 | 13.2 (active)
33 | Cc1ccc(S(=O)(=O)/N=S(/C)c2ccccc2)cc1 (centres undefined) | 0.693
34 | COc1cccc(C2OC(=O)c3ccccc3N2C(C)=O)c1OC(C)=O (centres undefined) | 0.116
35 | CC(C)NC(=O)NC(=O)COc1ccc(Br)cc1Br | -0.136
36 | CNC(=S)NN(c1ccccc1)c1ccccc1 | -0.0349
37 | CCOC(=O)c1nn(-c2ccc(OCC)cc2)c(C)c1C(C)=O | 0.0801
38 | COc1ccc(C(=O)NC2CCCCCC2)cc1S(=O)(=O)N1CCCc2ccccc21 | -0.00531
39 | CCN(CC)CCCNC(=O)c1cc(-c2ccc(O)cc2)on1 | 0.686
40 | CCCn1c(=N)n(CCOCCOCCn2c(=N)n(CCC)c3ccccc32)c2ccccc21 | 0.012
41 | CCNC(=S)NNC(=O)c1csc2c1CCCC2 | -0.209
42 | O=C(O)CCSc1nc2ccccc2n1CCOc1ccccc1 | 0.105
43 | CC(/C=N/n1c(-c2ccc(C)cc2)n[nH]c1=S)=C\c1ccco1 | 0.323
44 | COC(=O)/C(=C/Nc1cccc2ccccc12)[N+](=O)[O-] | -0.204
45 | COc1ccc(-c2nnc(SCC(=O)Oc3ccc(C)cc3)o2)cc1 | -0.915
46 | CC1(C)Cc2nc(N3CCOCC3)c(C#N)cc2CO1 | -0.0959

Row | Compound | z-score
47 | O=C(CSc1ccc(Cl)cc1)N1CCN(c2ccc(Cl)cc2[N+](=O)[O-])CC1 | -0.109
48 | CC(=O)Nc1ccc(NC(=O)CSCc2cnn(-c3ccccc3)c2-n2cccc2)cc1 | -0.225
49 | Cc1ccc(C(=O)N/N=C2\SCC(=O)N2c2cc(C)ccc2C)cc1 | -0.396
50 | CN(C)CCCOc1ccc(C(C)(C)c2ccccc2)cc1 | 3.07 (active)
51 | COc1ccc(CCCC(=O)Nc2ccccc2F)cc1 | 0.0152
52 | CCOC(=O)c1ccc(NC(=S)NCCC2=CCCCC2)cc1 | -0.19
53 | CC1=C(C(=O)Nc2ccccc2)C(c2ccco2)C(C#N)=C(SCC(=O)Nc2cccc(C)c2C)N1 (centres undefined) | 0.693
54 | O=C(CN(Cc1cccs1)C(=O)CNS(=O)(=O)c1ccc(F)cc1)NCc1ccco1 | -0.317
55 | CC(C)[C@H](NC(=O)NCCc1ccc(Cl)cc1)C(=O)O | 0.54
56 | O=C(NC1(C(F)(F)F)NC(=O)N(Cc2cccnc2)C1=O)c1ccccc1 (centres undefined) | 1.13
57 | N#C/C(=C\c1ccc(OC(=O)c2ccccn2)cc1)C(N)=O | -0.197
58 | CCc1ccc(NC(=O)c2cnc3n(c2=O)CCS3)cc1 | 2.53
59 | CN(C)S(=O)(=O)c1ccc(C(=O)Nc2nnc(-c3ccc4c(c3)CCCC4)o2)cc1 | 5.8 (active)
60 | COc1ccc2c(c1)c1nc3ccccc3nc1n2Cc1ccc(OC(C)C)c(OC)c1 | -0.644
61 | COc1c(Cl)cc(Cl)cc1CNCCNCCO | 0.598
62 | CCC1CCCCN1C(=O)c1cc2cc(Br)ccc2oc1=O (centres undefined) | 7.8 (active)
63 | COc1ccc(CCNC(=O)c2nc3ncccn3n2)cc1OC | 0.169
64 | CC(=O)Nc1c(-c2ccccc2)nc2ncccn12 | 2.69
65 | O=C(Nc1ccc(F)cc1)C(c1ccccc1)N1CCN(C(=O)c2ccco2)CC1 (centres undefined) | -0.404
66 | CCOc1ccc(NC(=O)NCCCSC2CCCCC2)cc1 | 0.197
67 | CCC(CC)NC(=O)COC(=O)c1ccc(OCc2ccc(C(C)=O)cc2OC)c(OC)c1 | -0.23
68 | CCc1nnc(NC(=O)CSc2nnc(-c3ccncc3)n2C)s1 | -1.78
69 | O=C(CCCCl)NC(=S)Nc1cc(C(F)(F)F)ccc1N1CCOCC1 | 0.012

Row | Compound | z-score
70 | CCCCCCN1C2=NCCN2c2ccccc21 | 7.63 (active)
71 | O=C(NNC1=NCCCCC1)c1ccccc1 | -0.78
72 | Cc1ccc([N+](=O)[O-])cc1NC(=S)NC(=O)CC(C)(C)C | 0.834
73 | CC1(C)CC(=O)c2sc(NC(=O)CN3C(=O)CCC3=O)nc2C1 | 2.59
74 | CC1(C)Cc2nc(NCCCO)c(C#N)cc2CO1 | 2.93
75 | CC(C)=C1SC(N2CCN(c3cccc(C(F)(F)F)c3)CC2)=NC1=O | -0.205
76 | CCN(CC)S(=O)(=O)c1cccc(C(=O)NC(C(=O)NC2=NCCS2)C(C)C)c1 (centres undefined) | 0.126
77 | CCOC(=O)c1c(NS(=O)(=O)c2cccc(OC)c2)sc2c1CCC2 | 16.9 (active)
78 | O=C1CC(C(=O)Nc2ccc(Br)cc2)C2(CCCC2)O1 (centres undefined) | 2.34
79 | Cn1c(C(=O)NCCCN2CCCCCC2)cc2c(=O)n(C)c3ccccc3c21 | 2.52
80 | CCOC(=O)CSc1nc(C)c2cc(OC)ccc2n1 | 6.89 (active)
81 | Cc1ccccc1-c1nc(CN2CCCC(C(=O)NCCCN3CCOCC3)C2)c(C)o1 (centres undefined) | -0.359
82 | COc1ccc2nc(NC(=O)CN3CCN(C)CC3)sc2c1 | 0.194
83 | Cc1cc(Cl)ccc1N=C1N=C(N)c2ccccc21 | -1.75
84 | Cc1cnc(NC(=O)COc2cccc3c2OC(C)(C)C3)s1 | 0.713
85 | CC1CN(C2CC(C)(C)NC(C)(C)C2)CCC1=O (centres undefined) | 3.98 (active)
86 | COC(=O)/C=C1\C(=O)N(c2nc3ccc(OC)cc3s2)C(=S)N1c1ccc(F)cc1 | 0.0125
87 | CC(=O)OC1COC(n2ccc3cc([N+](=O)[O-])ccc32)C(OC(C)=O)C1OC(C)=O (centres undefined) | 0.0746
88 | O=C(Nc1cccc(S(=O)(=O)N2CCCC2)c1)c1ccc2c(=O)n3c(nc2c1)CCCCC3 | -1.24
89 | CC(=O)NC1(C(F)(F)F)C(=O)NC(C)=C1C#N (centres undefined) | -1.29
90 | CCCCn1nc(-c2ccccc2)c2nc3ccccc3nc21 | -0.013
91 | Cc1nc2ncnn2c(C)c1CCC(=O)Nc1csc(N)n1 | -0.0552
92 | Cc1ccc(-c2cc(C(=O)NCc3cnn(C)c3C)c3cc(Br)ccc3n2)cc1 | -0.453

Row | Compound | z-score
93 | CC(=O)NNC(=O)CC(=O)Nc1nc(C23CC4CC(CC(C4)C2)C3)cs1 | -0.221
94 | O=C(CN1CCN(c2ccccc2)CC1)Nc1ccc(-n2cnnn2)cc1 | 0.659
95 | O=C(CCc1ccccc1)Nc1nnc(-c2cccs2)o1 | 0.129
96 | Cc1ccc(NC(=O)c2ccc3nc[nH]c3c2)cc1C | 0.551
97 | Cc1cc(Nc2cccc([N+](=O)[O-])c2)n2c(nc3ccccc32)c1C#N | 0.0405
98 | COc1cc(NC(=O)CSCc2cnn(-c3ccccc3)c2-n2cccc2)cc(OC)c1 | 7.86 (active)
99 | Cc1ccccc1OCCCC(=O)Nc1nccs1 | 2.49
100 | COc1ccc(Cl)cc1NC(=O)CS(=O)(=O)c1cccc2nsnc12 | 0.107
101 | COC(=O)CNc1nc(OC)nc(N(C)C)n1 | 0.391
102 | Cn1c(SCC(=O)Nc2ccccc2)nnc1-c1ccc(NC(=O)CCc2ccccc2)cc1 | -0.164
103 | O=C(CN1CCOCC1)Nc1ccc(C2CCCCC2)cc1 | 2.23
104 | CCc1nnc(NC(=O)CSc2nnc(-c3ccccc3O)n2CC)s1 | -0.195
105 | O=C(COC(=O)c1cccc([N+](=O)[O-])c1)c1ccc(OCc2ccccc2)cc1 | -0.231
106 | CCOC(=O)c1c(NC(=O)CSc2nc3ccccc3s2)sc(C(C)=O)c1C | -0.129
107 | COc1cc(C#CC#CCN2CCCCC2)ccc1O | 2.82
108 | Cn1c(=O)[nH]c2sc3c(c2c1=O)CC(C)(C)OC3 | -0.263
109 | O=C(OCCN1C(=O)CCC1=O)c1ccc(S(=O)(=O)N2CCCCC2)cc1 | -1.06
110 | COc1nc(N2CCOCC2)nc(C)c1[N+](=O)[O-] | -0.535
111 | CCOc1ccccc1OCCCCCc1c(C)n[nH]c1C | 3.05 (active)
112 | O/N=C1\CCc2cc(Cl)ccc21 | 0.365
113 | COc1ccc(C)cc1NS(=O)(=O)c1ccc(Br)s1 | 0.369
114 | O=C(Nc1ccc2c(c1)OCO2)N1CCOCC1 | 0.476
